Results from PubChem BioAssay (NCATS).
Results filed as inconclusive are left out. Where a call stands in place of a potency, no number is given. Unmarked numbers belong to inactive results. Activity calls are given as the source filed them. Calls come from the whole dose curve; as a rule, active = well fitted curve in the direction sought with a large enough effect; inconclusive = small, poorly fitted or top-dose-only effect, or another doubt; inactive = no such curve, though single readings can be large; an effect the other way counts as inactive or inconclusive.

Tests used:
[1] = qHTS of pediatric cancer cell lines to identify multiple opportunities for drug repurposing: Confirmatory screen for TC32 cells (AID 1347118);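 note: potency is the fitted concentration of half-maximal effect; cells exposed to compound for 48 h before the read; nearly all actives have a fitted effect of over 65% in size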
Summary of the method: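 qHTS, TC32, 48 h drug treatment, CellTiter-Glo luminescence as a proxy for metabolically active cells; primary top concentration 46 µM (MIPE 11-pt, NPC 8-pt); confirmatory 11-pt.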

[2] = qHTS of pediatric cancer cell lines to identify multiple opportunities for drug repurposing: Confirmatory screen for control Hh wild type fibroblast cells (AID 1347121); note: nearly all actives have a fitted effect of over 70% in size
Summary of the method: (§1)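 Cells (500-1,000/well) rested 5 h, then received compounds for 48 h; metabolically active cells were measured by CellTiter-Glo luminescence. Final concentrations spanned up to 46 µM (MIPE, 11-point) or 0.59 nM-46 µM (NPC, 8-point) in primary screens, 11-point in follow-ups.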

[3] = qHTS of pediatric cancer cell lines to identify multiple opportunities for drug repurposing: Confirmatory screen for Rh41 cells (AID 1347123);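 note: 48 h compound exposure; nearly all actives have a fitted effect of over 60% in size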; note: potency is the fitted concentration of half-maximal effect
Summary of the method: as §1

[4] = qHTS of pediatric cancer cell lines to identify multiple opportunities for drug repurposing: Confirmatory screen for RD cells (AID 1347124);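 note: cells exposed to compound for 48 h before viability readout; nearly all actives have a fitted effect of over 65% in size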; note: potency is the fitted concentration of half-maximal effect
Summary of the method: as §1

[5] = system: Zika virus NS2B-NS3 protease (unlinked complex); assay: Primary screen GU Rhodamine qHTS for Zika virus inhibitors: Unlinked NS2B-NS3 protease assay (AID 1347159); note: nearly all actives have a fitted effect of over 60% in size; note: potency is the fitted concentration of half-maximal effect
Summary of the method: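 A qHTS format was used, with compound concentrations ranging up to 114 microM. Each compound was preincubated with 25 nM NS2B-NS3 protease, and the substrate was then added at 1.5 microM. Curves were fitted with a 4-parameter Hill model.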

[6] = qHTS of pediatric cancer cell lines to identify multiple opportunities for drug repurposing: Confirmatory screen for MG 63 (6-TG R) cells (AID 1347119); note: nearly all actives have a fitted effect of over 55% in size; note: potency is the fitted concentration of half-maximal effect
Summary of the method: as §1

[7] = qHTS of pediatric cancer cell lines to identify multiple opportunities for drug repurposing: Confirmatory screen for U-2 OS cells (AID 1347122); note: nearly all actives have a fitted effect of over 65% in size; note: potency is the fitted concentration of half-maximal effect
Summary of the method: as §1

[8] = qHTS of pediatric cancer cell lines to identify multiple opportunities for drug repurposing: Confirmatory screen for Saos-2 cells (AID 1347127); note: nearly all actives have a fitted effect of over 60% in size; note: potency is the fitted concentration of half-maximal effect
Summary of the method: as §1

[9] = qHTS of pediatric cancer cell lines to identify multiple opportunities for drug repurposing: Confirmatory screen for SK-N-SH cells (AID 1347129);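 note: cells exposed to compound for 48 h before viability read; nearly all actives have a fitted effect of over 60% in size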; note: potency is the fitted concentration of half-maximal effect
Summary of the method: as §1

[10] = system: Zika virus NS2B-NS3 protease; assay: Primary screen GU AMC qHTS for Zika virus inhibitors (AID 1347154); note: nearly all actives have a fitted effect of over 70% in size
Summary of the method: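 Fluorogenic AMC-substrate cleavage by noncovalent NS2B-NS3 protease complex (25 nM, pH 8.0 Tris buffer with Tween 20) followed for 15 minutes at room temperature (~20% conversion). Percent inhibition from ex340/em450 signal change, fitted by 4-parameter Hill equation.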

[11] = qHTS of pediatric cancer cell lines to identify multiple opportunities for drug repurposing: Confirmatory screen for Rh18 cells (AID 1347125); note: nearly all actives have a fitted effect of over 55% in size; note: potency is the fitted concentration of half-maximal effect
Summary of the method: as §1

[12] = qHTS of pediatric cancer cell lines to identify multiple opportunities for drug repurposing: Confirmatory screen for OHS-50 cells (AID 1347128);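 note: compound exposure lasted 48 h at 37 degrees C; nearly all actives have a fitted effect of over 55% in size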; note: potency is the fitted concentration of half-maximal effect
Summary of the method: as §1

[13] = qHTS of pediatric cancer cell lines to identify multiple opportunities for drug repurposing: Confirmatory screen for Rh30 cells (AID 1347126); note: nearly all actives have a fitted effect of over 55% in size; note: potency is the fitted concentration of half-maximal effect
Summary of the method: as §1

[14] = system: Zika virus NS2B-NS3 protease (unlinked complex); assay: Confirmatory screen GU AMC qHTS for Zika virus inhibitors (AID 1347153); note: nearly all actives have a fitted effect of over 70% in size
Summary of the method: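 Fluorescence change (ex 340/em 450 nm) over 15 min, ~20% substrate conversion, normalized to no-inhibitor and no-enzyme controls, then Hill-fitted. Unlinked protease at 25 nM; AMC peptide 10 µM.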

Compound | Potency [1] | Potency [2] | Potency [3] | Potency [4] | Potency [5] | Potency [6] | Potency [7] | Potency [8] | Potency [9] | Potency [10] | Potency [11] | Potency [12] | Potency [13] | Potency [14]
C=CC(=O)N1CCC[C@@H](n2nc(-c3ccc(Oc4ccccc4)cc3)c3c(N)ncnc32)C1 | 7370 nM (active) | inactive | 14700 nM (active) | inactive | inactive |  |  |  |  |  |  |  |  | 
CN(C)CCCN=c1c2ccccc2n(C)c2[nH]c(=O)n(C)c(=O)c12 |  | inactive | 23300 nM (active) |  |  | inactive | inactive | inactive | inactive | inactive |  |  |  | 
CC1(C)CCC(c2ccc(Cl)cc2)=C(CN2CCN(c3ccc(C(=O)NS(=O)(=O)c4ccc(N[C@H](CCN5CCOCC5)CSc5ccccc5)c(S(=O)(=O)C(F)(F)F)c4)cc3)CC2)C1 |  | inactive | inactive | inactive | 2240 nM (active) | inactive | inactive | inactive |  |  | inactive |  |  | 
COc1cc2nccc(Oc3ccc(NC(=O)C4(C(=O)Nc5ccc(F)cc5)CC4)cc3)c2cc1OC | 18500 nM (active) | inactive | 26100 nM (active) | inactive | inactive |  |  | 18500 nM (active) |  | inactive |  | 20800 nM (active) |  | 
Cc1c(CN2CCN(S(C)(=O)=O)CC2)sc2c(N3CCOCC3)nc(-c3cnc(N)nc3)nc12 | 737 nM (active) |  | 928 nM (active) |  | inactive | 329 nM (active) |  | 1310 nM (active) | 2960 nM (active) | inactive | 1040 nM (active) | 2330 nM (active) |  | 
CC[C@H]1CN2CCc3cc(OC)c(OC)cc3[C@H]2C[C@@H]1C[C@@H]1NCCc2cc(OC)c(OC)cc21 |  | inactive | 1470 nM (active) | 369 nM (active) |  | 827 nM (active) | 928 nM (active) | 928 nM (active) | 332 nM (active) | inactive |  | 414 nM (active) |  | 
O=C(C=Cc1cccnc1)NCCCCC1CCN(C(=O)c2ccccc2)CC1 |  | inactive | inactive | inactive |  | inactive | inactive |  | inactive | inactive | inactive | inactive | inactive | 
CC(C)c1nn(-c2c(Cl)cccc2Cl)c2nc(Cc3ccc(OCCO)cc3)[nH]c(=O)c12 | 131 nM (active) |  | 131 nM (active) | 208 nM (active) | inactive |  |  | 82.7 nM (active) | 118 nM (active) | inactive |  |  |  | 
Cc1ccc(C(=O)Nc2cccc(C(F)(F)F)c2)cc1-c1ccc2nc(NCCN3CCOCC3)ncc2c1 | 6570 nM (active) |  | 5850 nM (active) | 7370 nM (active) | inactive |  |  | 8270 nM (active) | inactive |  | 7370 nM (active) |  |  | inactive
OCCCNc1cc(-c2ccnc(Nc3cccc(Cl)c3)n2)ccn1 | 165 nM (active) | inactive | 52.2 nM (active) |  | inactive |  |  | 261 nM (active) | 148 nM (active) | inactive |  | 329 nM (active) | 414 nM (active) | 
Cn1c(=O)n(-c2ccc(C(C)(C)C#N)cc2)c2c3cc(-c4cnc5ccccc5c4)ccc3ncc21 | 827 nM (active) |  | 2330 nM (active) |  | inactive | 369 nM (active) |  |  |  | inactive |  | 5850 nM (active) | 2330 nM (active) | 
CC(C)(C)c1cc(NC(=O)Nc2ccc(-c3cn4c(n3)sc3cc(OCCN5CCOCC5)ccc34)cc2)no1 | 3290 nM (active) |  | 13100 nM (active) |  | inactive |  |  |  | 20900 nM (active) | inactive |  |  |  | 
